Activity calls are given as the source filed them. Rule for the calls: active = hit-call score of the fitted dose curve at least 0.9, where 1 is the maximum; inactive = score below 0.9.

This is an account of results in PubChem BioAssay (EPA / NIEHS).

Read-out in assay [1]: Interleukin-8 (IL8), CXCL8 (gene 3576)
The assay is described as follows: BSK_CASM3C_IL8: BioMAP Diversity Plus: CASM3C Assay for Interleukin-8 (IL8) Biomarker Activity (AID 2283042).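 Note: IL-8 protein level quantified by ELISA.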 Conditions: primary human coronary artery smooth muscle cells; actives raise or lower the signal.

Read-out in assay [2]: Human Leukocyte Antigen - DR isotype (HLADR), HLA-DRA (gene 3122)
In words: BSK_CASM3C_HLADR: BioMAP Diversity Plus: CASM3C Assay for Human Leukocyte Antigen - DR isotype (HLADR) Biomarker Activity (AID 2283043).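 Note: cell-surface HLA-DR protein level quantified by ELISA.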 The following applies: primary human coronary artery smooth muscle cells; actives raise or lower the signal.

Read-out in assay [3]: Macrophage colony-stimulating factor (MCSF), CSF1 (gene 1435)
The assay is described as follows: BSK_CASM3C_MCSF: BioMAP Diversity Plus: CASM3C Assay for Macrophage colony-stimulating factor (MCSF) Biomarker Activity (AID 2283044).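 Note: M-CSF protein amount quantified by ELISA after 24 h exposure.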 Conditions: primary human coronary artery smooth muscle cells; actives raise or lower the signal.

Read-out in assay [4]: Low-density lipoprotein receptor (LDLR), LDLR (gene 3949)
In words: BSK_CASM3C_LDLR: BioMAP Diversity Plus: CASM3C Assay for Low-density lipoprotein receptor (LDLR) Biomarker Activity (AID 2283045).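 Note: LDLR protein level on the cell surface quantified by ELISA.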 Conditions: primary human coronary artery smooth muscle cells; actives raise or lower the signal.

Read-out in assay [5]: Monocyte Chemoattractant Protein-1 (MCP1), CCL2 (gene 6347)
In words: BSK_CASM3C_MCP1: BioMAP Diversity Plus: CASM3C Assay for Monocyte Chemoattractant Protein-1 (MCP1) Biomarker Activity (AID 2283046).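 Note: MCP-1 level quantified by ELISA 24 h after dosing.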 Conditions: primary human coronary artery smooth muscle cells; actives raise or lower the signal.

Assay [6] is described as follows: BSK_CASM3C_Proliferation: Cell Proliferation Assessment in the BioMAP Diversity Plus: CASM3C Assay (AID 2283047).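 Note: sulforhodamine B total protein stain as relative cell number at 560 nm; sub-confluent cells exposed 48 h before staining; fitted both ways against DMSO so gain or loss of cell number.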 Conditions: primary human coronary artery smooth muscle cells.
Read-out in assay [7]: Monokine induced gamma interferon (MIG), CXCL9 (gene 4283)
In words: BSK_CASM3C_MIG: BioMAP Diversity Plus: CASM3C Assay for Monokine induced gamma interferon (MIG) Biomarker Activity (AID 2283048).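 Note: MIG protein level measured by ELISA.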 Conditions: primary human coronary artery smooth muscle cells; actives raise or lower the signal.

Read-out in assay [8]: serum amyloid A (SAA), SAA1 (gene 6288)
In words: BSK_CASM3C_SAA: BioMAP Diversity Plus: CASM3C Assay for serum amyloid A (SAA) Biomarker Activity (AID 2283049).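 Note: SAA protein level quantified by ELISA.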 Conditions: primary human coronary artery smooth muscle cells; actives raise or lower the signal.

The nature of assay [9]: BSK_CASM3C_SRB: Viability Assessment in the BioMAP Diversity Plus: CASM3C Assay (AID 2283050).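 Note: total protein by SRB staining as cytotoxicity measure in parallel cultures; cells exposed to compound for 24 h.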 Conditions: primary human coronary artery smooth muscle cells.
Read-out in assay [10]: Thrombomodulin, THBD (gene 7056)
The assay is described as follows: BSK_CASM3C_Thrombomodulin: BioMAP Diversity Plus: CASM3C Assay for Thrombomodulin Biomarker Activity (AID 2283051).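 Note: thrombomodulin protein level measured by ELISA 24 h after dosing.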 The following applies: primary human coronary artery smooth muscle cells; actives raise or lower the signal.

Read-out in assay [11]: Tissue Factor, F3 (gene 2152)
The assay is described as follows: BSK_CASM3C_TissueFactor: BioMAP Diversity Plus: CASM3C Assay for Tissue Factor Biomarker Activity (AID 2283052).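 Note: cell surface tissue factor protein level read by ELISA.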 Conditions: primary human coronary artery smooth muscle cells; actives raise or lower the signal.

Read-out in assay [12]: Interferon-gamma inducible Protein 10 (IP10), CXCL10 (gene 3627)
The assay is described as follows: BSK_hDFCGF_IP10: BioMAP Diversity Plus: hDFCGF Assay for Interferon-gamma inducible Protein 10 (IP10) Biomarker Activity (AID 2283053). The following applies: primary human foreskin fibroblasts; actives raise or lower the signal. An outline of the steps:
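Primary foreskin fibroblasts, human; 24 h compound exposure; IP-10 by ELISA; bidirectional fit vs DMSO.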

Read-out in assay [13]: Urokinase-type plasminogen activator receptor (uPAR), PLAUR (gene 5329)
In words: BSK_CASM3C_uPAR: BioMAP Diversity Plus: CASM3C Assay for Urokinase-type plasminogen activator receptor (uPAR) Biomarker Activity (AID 2283054).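 Note: cell-surface uPAR protein level quantified by ELISA.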 The following applies: primary human coronary artery smooth muscle cells; actives raise or lower the signal.

Read-out in assay [14]: Vascular cell adhesion molecule 1 (VCAM1), VCAM1 (gene 7412)
In words: BSK_CASM3C_VCAM1: BioMAP Diversity Plus: CASM3C Assay for Vascular cell adhesion molecule 1 (VCAM1) Biomarker Activity (AID 2283055).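 Note: VCAM-1 protein level quantified by ELISA on the cells.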 Conditions: primary human coronary artery smooth muscle cells; actives raise or lower the signal.

Read-out in assay [15]: Collagen III, COL3A1 (gene 1281)
The assay is described as follows: BSK_hDFCGF_CollagenIII: BioMAP Diversity Plus: hDFCGF Assay for Collagen III Biomarker Activity (AID 2283056). Conditions: primary human foreskin fibroblasts; actives raise or lower the signal. In outline:
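Cells: human foreskin fibroblasts, primary. Dosing followed by 24 h incubation, then ELISA for collagen III. Both increases and decreases scored relative to DMSO.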

Read-out in assay [16]: Epidermal growth factor receptor (EGFR), EGFR (gene 1956)
The assay is described as follows: BSK_hDFCGF_EGFR: BioMAP Diversity Plus: hDFCGF Assay for Epidermal growth factor receptor (EGFR) Biomarker Activity (AID 2283057). The following applies: primary human foreskin fibroblasts; actives raise or lower the signal. In outline: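 hDFCGF system, primary human foreskin fibroblasts; compound 24 h; EGFR measured by ELISA; DMSO = negative control/baseline; bidirectional fitting.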

Read-out in assay [17]: Interleukin-8 (IL8), CXCL8 (gene 3576)
In words: BSK_hDFCGF_IL8: BioMAP Diversity Plus: hDFCGF Assay for Interleukin-8 (IL8) Biomarker Activity (AID 2283058). The following applies: primary human foreskin fibroblasts; actives raise or lower the signal. In outline: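 IL-8 levels from compound-treated primary human fibroblasts were read by ELISA at 24 h, with DMSO serving as baseline for bidirectional fitting.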

Assay [18] can be described thus: BSK_hDFCGF_Proliferation: Cell Proliferation Assessment in the BioMAP Diversity Plus: hDFCGF Assay (AID 2283059).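 Note: curves fitted for both rise and fall of signal versus DMSO baseline.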 The following applies: primary human foreskin fibroblasts. An outline of the steps: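 Total protein read at 560 nm after 0.1% SRB staining of TCA-fixed human skin fibroblasts, […]. Activity is fitted in both directions relative to DMSO as baseline.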

The nature of assay [19]: BSK_hDFCGF_SRB: Viability Assessment in the BioMAP Diversity Plus: hDFCGF Assay (AID 2283061).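 Note: cells exposed to compound for 24 h before the read.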 The following applies: primary human foreskin fibroblasts. An outline of the steps:
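Cells were dosed with test chemical, cultured 24 h, fixed with 10% TCA, then stained with 0.1% SRB and read at 560 nm. The fibroblasts were human foreskin primary cells, and DMSO served as baseline.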

What is called AC50 is the concentration giving half of the maximal activity seen. `CCCCCCOC(=O)c1ccccc1C(=O)OCCCCCC`: the result in assay [1], in assay [2], in [3], in assay [4], in assay [5] and in assay [6] was inactive. Moreover, the outcome in [7], in assay [8], in [9], in [11], in assay [12] and in [13] was inactive. In addition, the outcome in assay [14], in [16], in assay [17] and in [19] was inactive. Moreover, the AC50 is 17.5 µM (active) in assay [10], 7.56 µM (active) in assay [15] and 11.2 µM (active) in assay [18].
As to `O=S(=O)(O)C(F)(F)C(F)(F)C(F)(F)C(F)(F)C(F)(F)C(F)(F)F`, the result in [1], in [2], in [3], in assay [4], in [5] and in [6] was inactive. For the same molecule, the result in assay [7], in assay [8], in assay [9], in [10], in assay [11] and in assay [12] was inactive. Further, the result in assay [13], in assay [14], in assay [15], in assay [16], in assay [17] and in assay [18] was inactive. Moreover, the outcome in [19] was inactive.
With `CCCCCCCCOC(=O)c1ccccc1C(=O)OCCCCCCCC`, the result in [1], in [2], in [3], in assay [4], in assay [5] and in assay [6] was inactive. Further, the result in assay [7], in assay [8], in [9], in assay [10], in [11] and in assay [12] was inactive. The outcome in [13], in assay [14], in assay [15], in [16], in [17] and in assay [18] was inactive. The result in assay [19] was inactive.
In the case of `ClC(Cl)=C(c1ccc(Cl)cc1)c1ccc(Cl)cc1`, the outcome in [1], in assay [4], in assay [5], in assay [7], in assay [8] and in assay [9] was inactive. Further, the outcome in assay [11], in [13], in assay [14] and in [16] was inactive. The AC50 in [2] is 20 µM (active); in assay [3], 20 µM (active); in [6] it was 29.1 µM (active); in [10] it was 20 µM (active); in assay [12], 26.4 µM (active); in [15] it was 24.5 µM (active). In addition, the AC50 was 30 µM (active) in assay [17], 5.36 µM (active) in assay [18] and 18.2 µM (active) in assay [19].
As to `CC(C)(O)C(=O)Nc1ccc([N+](=O)[O-])c(C(F)(F)F)c1`, the result in assay [1], in [2], in [3], in assay [4], in assay [5] and in assay [6] was inactive. Besides, the result in [7], in assay [8], in [9], in [10], in [11] and in [12] was inactive. Further, the result in assay [13], in [14], in assay [15], in [16], in [17] and in assay [18] was inactive. Also, the outcome in assay [19] was inactive.
As to `Clc1ccc(C(Cl)(Cl)Cl)cc1`, the result in [1], in assay [2], in [3], in assay [4], in assay [5] and in assay [6] was inactive. Also, the outcome in assay [7], in [8], in assay [9], in assay [10], in assay [11] and in [12] was inactive. Besides, the result in assay [13], in assay [14], in [15], in [16], in assay [17] and in assay [18] was inactive. Besides, in assay [19], the result was inactive.
